Inconclusive results are not listed. The source made the active and inactive calls. Calls come from the whole dose curve; as a rule, active = well fitted inhibition curve with a large enough effect; inconclusive = small, poorly fitted or top-dose-only effect; inactive = flat fitted curve, though single readings scatter.
How the values were obtained:
Test in all cases: Cytotoxic Profiling of Annotated Libraries Using Quantitative High-Throughput Screening (AID 1296008); note: nearly all actives have a fitted effect of over 60% in size
Conditions in all cases: Five cell lines viability, CellTiter-Glo ATP luminescence, 48-72 h; max response: stronger effect = lower value
CRL-7250 = normal cell line; test system: CRL-7250
How it was run: (§1)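 Compounds were pin-transferred onto cells and incubated 48 or 72 hr at 37 degree Celsius, 95% humidity. CellTiter-Glo was added, plates sat 10 min at room temperature, then ATP-coupled luminescence was imaged as the viability read-out.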

HEK293 = test system: HEK293
How it was run: as §1

HaCat = test system: HaCat
How it was run: as §1

KB-3-1 = test system: KB-3-1
How it was run: as §1

NIH3T3 = test system: NIH3T3
How it was run: as §1
% is set by controls: 0 for no effect and ±100 for the full control effect; potency is the fitted concentration of half-maximal effect.

COc1cc(O)c(C(=O)O)c(CCc2ccccc2)c1
inactive: max response (CRL-7250) -1.14% | max response (HEK293) -6.57% | outcome (HaCat) | max response (KB-3-1) 9.04% | max response (NIH3T3) -0.163%

Cn1cc(-c2c[nH]c3ncnc(N4CCOCC4)c23)cn1
inactive: max response (CRL-7250) 0.569% | max response (HEK293) -23.9% | outcome (HaCat) | outcome (KB-3-1) | outcome (NIH3T3)

CC1(C)CC[C@]2(C(=O)O)CC[C@]3(C)C(=CCC4[C@@]5(C)CC[C@H](O[C@@H]6O[C@H](C(=O)O)[C@@H](O)[C@H](O)[C@H]6O)C(C)(C)C5CC[C@]43C)C2C1 (stereo not given in full)
inactive: max response (CRL-7250) -10.5% | max response (HEK293) -9.32% | max response (HaCat) -12.1% | max response (KB-3-1) 4.15% | outcome (NIH3T3)

CC(=O)NC(Cc1c[nH]c2ccccc(=O)c12)C(=O)O (stereo not given)
inactive: max response (CRL-7250) -6.01% | max response (HEK293) 1.04% | outcome (HaCat) | outcome (KB-3-1) | max response (NIH3T3) 1.4%

COc1ccccc1N1CCN(CCCCNC(=O)c2ccc(-c3cscn3)cc2)CC1
inactive: max response (CRL-7250) -3.11% | outcome (HaCat) | max response (KB-3-1) -12.5% | max response (NIH3T3) 1.48%
active: Potency (HEK293) 20.6 µM

CC1C(O)C(O)C2C(C(=O)OCCc3ccc(O)cc3)=COC(O[C@@H]3O[C@H](CO)[C@@H](O)[C@H](O)[C@H]3O)C12 (stereo not given in full)
inactive: outcome (CRL-7250) | max response (HEK293) -0.685% | outcome (HaCat) | max response (KB-3-1) -9.14% | max response (NIH3T3) 2.97%

O=C(NC/C=C/CN1CCN(c2cccc(Cl)c2Cl)CC1)c1ccc(-c2ccccn2)cc1
inactive: max response (CRL-7250) -4.15% | outcome (HaCat) | max response (KB-3-1) -2.38% | max response (NIH3T3) 2.53%
active: Potency (HEK293) 13 µM

— PubChem BioAssay (NCATS)
